CYP2C19 act – activators of human cytochrome P450 2C19. P33261. activation factor at 5 µM. 96,000 tested, under 10 active. recombinant CYP2C19, luciferin-H EGE luminescence; hits give high values; 0 = fully inhibited enzyme, 1 = untreated enzyme;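 active = activation factor of at least 2 at 5 µM in the primary screen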
CYP2C9 activ – activators of human CYP2C9. P11712. recombinant CYP2C9, luciferin-H conversion, luminescence; hits give high values; factor 1 = untreated enzyme, 0 = blocked. activation factor at 5 µM. 96,000 compounds, 1.4% hits. AID 1024;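 active = activation factor of 2 or more for CYP2C9 at a 5 µM dose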
CYP2C9 inhib – blocks human cytochrome P450 2C9; P11712; CYP2C9 Supersomes, luciferin-H conversion, luminescence; inhibition, % at 5 µM; 96,000 compounds, 20% hits; AID 777;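 active = blocking of liver enzyme CYP2C9 beyond about 50% at 5 µM, limit read from the data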
CYP2C19 inhib – blocks human cytochrome P450 2C19. CYP2C19 Supersomes, luciferin-H EGE luminescence, 30 min. P33261. inhibition, % at 5 µM. 96,000 compounds, 21% hits;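 active = CYP2C19 inhibition above a set limit at 5 µM in the primary screen, cut at about 50% in these data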
Cav3 T inh – human Cav3.2 channel inhibition, primary screen; O95180; AID 449739; Cav3.2-expressing cells, Fluo-4 calcium fluorescence FDSS; hits give low values; B-score at 10 µM; 100,000 compounds, 4% hits;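 active = single-dose well whose peak fluorescence ratio is a statistical outlier from its plate by either plate-standardised score or position-corrected B-score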
Each line names hits and unclear results; the compound was inactive in the other large screens. A selection: hits, their analogues and other compounds. The true share with any hit is near 27%.

O=C(O)CCC(=O)N1CCc2cc(S(=O)(=O)N3CCC(Cc4ccccc4)CC3)ccc21	none
COc1ccc(CC(=O)OCC(=O)NC(=O)NC2CCCCC2)cc1	CYP2C9 inhib 56
COc1cccc(C(=O)Nc2ccc(NC(C)=O)cc2)c1	none
COc1ccccc1CNn1c(-c2cccc(C)c2)nc2ccccc2c1=O	CYP2C9 inhib 86, CYP2C19 inhib 97
COc1ccc(C2=NOC(C)(c3nnc(-c4ccccc4)o3)C2)cc1 (stereo not given)	none (no result: CYP2C19 act, CYP2C9 activ, CYP2C9 inhib, CYP2C19 inhib)
Cc1ccc(CC(=O)N2CC(C)OC(C)C2)cc1 (stereo not given)	none
CCN(CC)S(=O)(=O)c1cccc(-c2nnc(SCC(=O)c3cc(C)n(C4CC4)c3C)o2)c1	CYP2C9 inhib 69.7, CYP2C19 inhib 64.1
C/C(Cl)=C\Cn1c(N2CCCC2)nc2c1c(=O)[nH]c(=O)n2C	Cav3 T inh 3.49
CCCN1C[C@H](CSC)C[C@@H]2c3cccc4[nH]cc(c34)C[C@H]21	none (no result: CYP2C19 act, CYP2C9 activ, CYP2C9 inhib, CYP2C19 inhib)
Cc1nc(NC(=O)c2ccccc2)sc1-c1csc(Nc2ccc(Cl)cc2)n1	none
COc1ccc(-n2nnnc2SCC(=O)Nc2nc3c(s2)CCCC3)cc1	none
CCCOC(=O)Nc1cccc(C(C)=O)c1	none (no result: CYP2C19 act, CYP2C9 activ, CYP2C9 inhib, CYP2C19 inhib)
CCN(CC(=O)NC1CCCCCC1)S(=O)(=O)c1ccccc1	none
Cn1ccnc1SCC(=O)NC12CC3CC(CC(C3)C1)C2	CYP2C19 inhib 92
CCN1CCc2c(C#N)c(N3CCOCC3)nc(NCc3ccccc3)c2C1	CYP2C9 inhib 70
CN(C)c1ncc(S(=O)(=O)c2ccc(Cl)cc2)c(-c2ccccc2)n1	CYP2C9 inhib 60.5, CYP2C19 inhib 97.0
c1cncc(-c2nnc3sc(C4CCCCC4)nn23)c1	CYP2C19 inhib 94, Cav3 T inh 3.2
C[N+](C)(C)CCCC(=O)c1ccc2c(c1)OCO2	none (no result: Cav3 T inh)
CC(CCc1ccccc1)NC(=O)C(Cc1ccccc1)NS(=O)(=O)c1cccs1 (stereo not given)	CYP2C9 inhib 79.4, CYP2C19 inhib 75.8
CC(C)[C@@H](C(=O)N1CCN(C(=O)OC(C)(C)C)CC1)n1cc(CCO)nn1	none (no result: CYP2C19 act, CYP2C9 activ, CYP2C9 inhib, CYP2C19 inhib)
Cc1cc(C)n(-c2ccc(C(=O)Nc3ccc4c(c3)OCCO4)cc2)n1	CYP2C19 inhib 50
CCC(CC)NC(=O)COC(=O)c1ccc(OCC(=O)Nc2ccccc2OC)c(OC)c1	CYP2C19 inhib 71 (no result: Cav3 T inh)
CCN(CC)C(=O)c1cc2sc3ccccc3c2s1	CYP2C9 activ 2.4
COc1ccc(C2C(=O)N(C3CCCCC3)CC(=O)N2Cc2ccco2)cc1 (stereo not given)	none
CCOC(=O)CNC(=O)CSc1nc2cccnc2n1Cc1ccccc1	CYP2C19 inhib 79.7
Nc1cccc(-c2nc3ccc(N)cc3s2)c1	CYP2C9 inhib 58, CYP2C19 inhib 80
O=C(O)C1=C[C@H](c2ccc(F)cc2)C[C@H](OCc2ccc(CO)cc2)O1	none (no result: CYP2C19 act, CYP2C9 activ, CYP2C9 inhib, CYP2C19 inhib)
COc1ccc(N2C(=O)NC3CC2(C)Oc2ccc(Br)cc23)cc1OC (stereo not given)	CYP2C9 inhib 74 (no result: Cav3 T inh)
COCC(O)CSc1nc(C)[nH]c1[N+](=O)[O-] (stereo not given)	none
CCOC(=O)c1cc2ccccc2n1CCN(CC)CC	none
c1cnn(-c2nc(N3CCOCC3)nc(N3CCOCC3)n2)c1	CYP2C9 inhib 53
CCN(Cc1ccccc1)C(c1cccs1)c1nnnn1C1CCCCC1 (stereo not given)	none
Cc1ccc(C(=O)C2CCN(CC(=O)Nc3nc(C)cs3)CC2)cc1	CYP2C9 inhib 90
c1ccc(CCNc2nc3ccccc3s2)cc1	CYP2C9 inhib 82, CYP2C19 inhib 97
O=c1c2ccccc2nc(N2CCN(c3ccccc3)CC2)n1Cc1ccccc1	CYP2C9 inhib 71, Cav3 T inh -5.4
Cc1ccc(C(=O)NNC(=O)c2cc(OCC(F)(F)F)ccc2OCC(F)(F)F)cc1	none
C=CCc1c(OC)ccc2ccc(=O)oc12	CYP2C9 activ 2.2, CYP2C19 inhib 57
CC1=C(C(=O)OC(C)C)C(C2CC=CCC2)NC(=O)N1 (stereo not given)	CYP2C19 inhib 64.7
CCC(C)(C)n1nnnc1CN(Cc1ccc(Cl)cc1)Cc1ccco1	CYP2C9 inhib 95.6, CYP2C19 inhib 97.4 (no result: Cav3 T inh)
CCCc1nnc(SCC(=O)N2CCCCC2)n1CCCOC	none
Cc1cccc(OCC(=O)N/N=C/c2cn[nH]c2-c2ccc(Cl)c(Cl)c2)c1	CYP2C9 inhib 57 (no result: Cav3 T inh)
Cc1ccc(S(=O)(=O)c2cnc(-c3ccccc3)nc2Oc2ccccc2)cc1	none
CCN(CC)CCCn1c(=S)[nH]c2cc(Cl)ccc2c1=O	none
O=C(CSc1nc2ccccc2c(=O)n1Cc1ccco1)NCc1ccco1	none (no result: CYP2C19 act, CYP2C9 activ, CYP2C9 inhib, CYP2C19 inhib)
COc1ccc([N+](=O)[O-])cc1N(CC(O)CN(CC(C)C)CC(C)C)S(=O)(=O)c1ccccc1 (stereo not given)	Cav3 T inh -3.9
CN(Cc1ccncc1)C1CC(=O)N(c2ccc(Cl)cc2)C1=O (stereo not given)	CYP2C9 inhib 94, CYP2C19 inhib 99

Compound activity deposited in PubChem by several laboratories.
